Shown are actives, neighbours in structure and some others; about 22% of the full set was active somewhere.
CYP2C9 act – human CYP2C9 activators, primary screen, biochemical, luminescence; recombinant CYP2C9, luciferin-H conversion; active compounds read high; factor 1 = untreated enzyme, 0 = blocked; activation factor at 5 µM; 96,000 compounds, 1.4% hits;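 active = activation factor of 2 or more for CYP2C9 at a 5 µM dose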;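 note: 0 = sulfaphenazole-blocked wells and 1 = vehicle-only wells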
Target sequence (P11712 whole entry, looked up): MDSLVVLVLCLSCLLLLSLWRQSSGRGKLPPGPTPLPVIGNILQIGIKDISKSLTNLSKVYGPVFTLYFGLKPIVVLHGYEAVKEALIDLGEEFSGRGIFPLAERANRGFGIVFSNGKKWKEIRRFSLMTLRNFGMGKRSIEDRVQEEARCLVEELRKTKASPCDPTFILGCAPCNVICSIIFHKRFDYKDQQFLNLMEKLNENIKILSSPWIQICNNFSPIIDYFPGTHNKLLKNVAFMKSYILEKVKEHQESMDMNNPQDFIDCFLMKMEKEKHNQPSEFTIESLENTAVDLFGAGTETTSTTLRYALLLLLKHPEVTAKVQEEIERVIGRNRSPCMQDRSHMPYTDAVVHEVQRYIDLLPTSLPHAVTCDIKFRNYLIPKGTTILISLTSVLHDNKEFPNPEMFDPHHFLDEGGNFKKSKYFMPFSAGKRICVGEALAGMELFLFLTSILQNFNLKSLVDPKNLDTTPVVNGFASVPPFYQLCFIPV
CYP2C19 activ – human CYP2C19 activators, primary screen, biochemical, luminescence | activation factor at 5 µM | Cytochrome P450 2C19 (Homo sapiens), P33261 | recombinant CYP2C19, luciferin-H EGE luminescence; active compounds read high; 0 = fully inhibited enzyme, 1 = untreated enzyme | 96,000 tested, under 10 active;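 active = activation factor of at least 2 at 5 µM in the primary screen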;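 note: 0 = wells with 2.5 mM tranylcypromine and 1 = vehicle-only wells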
CYP2C9 inhib – blockers of cytochrome P450 2C9 activity – biochemical, luminescence, ADME assay, primary screen; P11712; CYP2C9 Supersomes, luciferin-H conversion; inhibition, % at 5 µM; 96,000 compounds, 20% hits;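 active = blocking of liver enzyme CYP2C9 beyond about 50% at 5 µM, limit read from the data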
Measles CPE – compounds protecting cells from measles virus cytopathic effect, primary screen, measles RdRp inhibitor project, single point, MLSMR library, absorbance | 140,000 compounds, 1.5% hits | protection (pct of control), % at 4 µM | Measles virus-infected cells, CPE protection; in the data active = protection mostly above about 24%, no sharp cut-off; inactive = mostly below about 26%
CYP2C19 inhib – blockers of cytochrome P450 2C19 activity – biochemical, luminescence, ADME assay, primary screen | P33261 | CYP2C19 Supersomes, luciferin-H EGE luminescence, 30 min | inhibition, % at 5 µM | 96,000 compounds, 21% hits;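 active = CYP2C19 inhibition above a set limit at 5 µM in the primary screen, cut at about 50% in these data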;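 note: plate controls were negative control wells for no effect and 2.5 mM tranylcypromine positive control for full effect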
Starred values were filed as active, the others as inactive.

What do the screens show for `Cc1cc(C(=O)CSc2nc3ccccc3c(=O)[nH]2)c(C)n1C`?
CYP2C9 act: 0.5; CYP2C19 activ: 0.5; CYP2C9 inhib: 48.7; Measles CPE: 22.6; CYP2C19 inhib: 49.9

How did Cc1cc2c(c(=O)n1Cc1cccnc1)C(Cc1ccccc1)C(C#N)=C(N)O2 (configuration not stated) do in these assays?
CYP2C9 act: 0.3; CYP2C19 activ: 0.3; CYP2C9 inhib: 67.7*; Measles CPE: 8.9; CYP2C19 inhib: 73.7*

How did CCCCCn1c(=O)[nH]c2cc(C(=O)NCCc3ccc(OC)c(OC)c3)ccc2c1=O do in these assays?
CYP2C9 act: 0.3; CYP2C19 activ: 0.4; CYP2C9 inhib: 70.4*; Measles CPE: 38.3*; CYP2C19 inhib: 58.9*

Results for CCOC(=O)c1sc(N)c(C#N)c1CSc1nnc(C2CC2)n1N ?
CYP2C9 act: 0.3; CYP2C19 activ: 0.1; CYP2C9 inhib: 74.1*; Measles CPE: 24.9; CYP2C19 inhib: 87.9*

Results for O=C(CCCCC(=O)NCc1cccs1)NCc1cccs1 ?
CYP2C9 act: 1.2; CYP2C19 activ: 1.1; CYP2C9 inhib: -17.7; Measles CPE: 3.6; CYP2C19 inhib: -9.0

What do the screens show for `CCN1C(=O)c2cccc3c(S(=O)(=O)Nc4ccc(OC)cc4OC)ccc1c23`?
CYP2C9 act: 0; CYP2C19 activ: 0.2; CYP2C9 inhib: 95.7*; Measles CPE: 7.1; CYP2C19 inhib: 77.9*

What do the screens show for `COc1nc(NCC(C)C)nc(Oc2ccc(=O)n(-c3ccccc3)n2)n1`?
CYP2C9 act: 0.6; CYP2C19 activ: 0.8; CYP2C9 inhib: 40.6; Measles CPE: 20.4; CYP2C19 inhib: 22.3

How did COC(=O)c1[nH]c2ccc(C)cc2c1NC(=O)CCN1CCN(C2CCCCC2)CC1 do in these assays?
CYP2C9 act: 1.1; CYP2C19 activ: 0.9; CYP2C9 inhib: -7.3; Measles CPE: 13.4; CYP2C19 inhib: 5.3

Results for O=C1c2ccccc2C(=O)N1CCCCSc1nnc2c(Cl)cc(Cl)cn12 ?
CYP2C9 act: 0.8; CYP2C19 activ: 0.5; CYP2C9 inhib: 17.1; Measles CPE: 3.7; CYP2C19 inhib: 48.9

Results for CC(C)Nc1nc(SCC(=O)Nc2ccccc2)nc(N2CCOCC2)n1 ?
CYP2C9 act: 0.2; CYP2C19 activ: 0.2; CYP2C9 inhib: 84.2*; Measles CPE: 24.1; CYP2C19 inhib: 81.7*

Results for CC(C)c1ccc(/C=N/NC(=O)CN(c2cccc(Cl)c2Cl)S(C)(=O)=O)cc1 ?
CYP2C9 act: 1; CYP2C19 activ: 1.1; CYP2C9 inhib: 1.4; Measles CPE: 9.3; CYP2C19 inhib: -6.9

What do the screens show for `Cc1nn(Cc2nc(-c3cccs3)no2)c(C)c1Br`?
CYP2C9 act: 0.5; CYP2C19 activ: 0.2; CYP2C9 inhib: 46.1; Measles CPE: 3.5; CYP2C19 inhib: 75.1*

Results for CC(C)Cn1c(CNC(=O)c2ccccc2)nc2ccccc21 ?
CYP2C9 act: 0.7; CYP2C19 activ: 0.3; CYP2C9 inhib: 27.2; Measles CPE: 4.0; CYP2C19 inhib: 71.7*

Results for CCc1ccc(C(=O)CCC2CCCCC2=O)cc1 (configuration not stated) ?
CYP2C9 act: 0.9; CYP2C19 activ: 0.6; CYP2C9 inhib: 10.0; Measles CPE: 18.1; CYP2C19 inhib: 40.4

What do the screens show for `COC(=O)N1CC(=O)N(OC)C1c1ccc(Cl)cc1Cl` (configuration not stated)?
CYP2C9 act: 1.1; CYP2C19 activ: 0.1; CYP2C9 inhib: -6.7; Measles CPE: 19.8; CYP2C19 inhib: 86.9*

What do the screens show for `Oc1ccccc1-c1nc(N2CCCC2)c2ccccc2n1`?
CYP2C9 act: 1.1; CYP2C19 activ: 1; CYP2C9 inhib: -10.9; Measles CPE: 9.3; CYP2C19 inhib: 2.3

Results for CC1CCC(NC(=O)COc2ccccc2C(N)=O)CC1 (configuration not stated) ?
CYP2C9 act: 1.1; CYP2C19 activ: 0.8; CYP2C9 inhib: -7.5; Measles CPE: 1.4; CYP2C19 inhib: 21.2

How did COc1ccccc1OCc1nc(C#N)c(NCc2ccco2)o1 do in these assays?
CYP2C9 act: 0.2; CYP2C19 activ: 0.3; CYP2C9 inhib: 80.2*; Measles CPE: 6.9; CYP2C19 inhib: 73.7*

What do the screens show for `COc1ccc(C(=O)Nc2ccc(S(=O)(=O)Nc3cc(C)nc(C)n3)cc2)c(OC)c1`?
CYP2C9 act: 0.6; CYP2C19 activ: 1; CYP2C9 inhib: 36.8; Measles CPE: 5.3; CYP2C19 inhib: -3.7

How did COc1ccc(OC)c(-c2nnc(SCC(=O)N3CCCc4ccccc43)o2)c1 do in these assays?
CYP2C9 act: 0.7; CYP2C19 activ: 0; CYP2C9 inhib: 25.6; Measles CPE: 24.8; CYP2C19 inhib: 98.1*

Screens (PubChem)
